Data taken from the supplement of paper PMC11732987, “Enantioselective OTUD7B fragment discovery through chemoproteomics screening and high-throughput optimisation” (Communications Chemistry, 2025).

Key:
Test in all cases: log2 ratio of Biotin-Ahx-Ub-VS probe labelling (fragment/DMSO); higher = less target engagement (more negative = stronger competition), active = hit call of the paper (q ≤ 0.05, log2 ratio ≤ -1)
Conditions in all cases: compound concentration: 200 uM; treatment time: 3 h
USP34 = USP34 (UniProt Q70CQ2)
Outline: (§1)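 HEK293T lysate, 495 µg per sample in Tris/CHAPS/IGEPAL buffer with protease inhibitors, was treated in triplicate with fragment at 200 µM or vehicle for 3 h and then with Biotin-Ahx-Ub-VS at 0.5 µM final for 1 h. Labelled DUBs were NeutrAvidin-enriched, digested with LysC and trypsin, and run by diaPASEF LC-MS/MS. Spectronaut label-free quantities were global-median-normalised, and values are average log2 fragment/vehicle ratios by unpaired t-test on proteins with ≥2 unique peptides.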

USP36 = target: T1, USP36 (UniProt Q9P275)
T1 sequence (whole entry): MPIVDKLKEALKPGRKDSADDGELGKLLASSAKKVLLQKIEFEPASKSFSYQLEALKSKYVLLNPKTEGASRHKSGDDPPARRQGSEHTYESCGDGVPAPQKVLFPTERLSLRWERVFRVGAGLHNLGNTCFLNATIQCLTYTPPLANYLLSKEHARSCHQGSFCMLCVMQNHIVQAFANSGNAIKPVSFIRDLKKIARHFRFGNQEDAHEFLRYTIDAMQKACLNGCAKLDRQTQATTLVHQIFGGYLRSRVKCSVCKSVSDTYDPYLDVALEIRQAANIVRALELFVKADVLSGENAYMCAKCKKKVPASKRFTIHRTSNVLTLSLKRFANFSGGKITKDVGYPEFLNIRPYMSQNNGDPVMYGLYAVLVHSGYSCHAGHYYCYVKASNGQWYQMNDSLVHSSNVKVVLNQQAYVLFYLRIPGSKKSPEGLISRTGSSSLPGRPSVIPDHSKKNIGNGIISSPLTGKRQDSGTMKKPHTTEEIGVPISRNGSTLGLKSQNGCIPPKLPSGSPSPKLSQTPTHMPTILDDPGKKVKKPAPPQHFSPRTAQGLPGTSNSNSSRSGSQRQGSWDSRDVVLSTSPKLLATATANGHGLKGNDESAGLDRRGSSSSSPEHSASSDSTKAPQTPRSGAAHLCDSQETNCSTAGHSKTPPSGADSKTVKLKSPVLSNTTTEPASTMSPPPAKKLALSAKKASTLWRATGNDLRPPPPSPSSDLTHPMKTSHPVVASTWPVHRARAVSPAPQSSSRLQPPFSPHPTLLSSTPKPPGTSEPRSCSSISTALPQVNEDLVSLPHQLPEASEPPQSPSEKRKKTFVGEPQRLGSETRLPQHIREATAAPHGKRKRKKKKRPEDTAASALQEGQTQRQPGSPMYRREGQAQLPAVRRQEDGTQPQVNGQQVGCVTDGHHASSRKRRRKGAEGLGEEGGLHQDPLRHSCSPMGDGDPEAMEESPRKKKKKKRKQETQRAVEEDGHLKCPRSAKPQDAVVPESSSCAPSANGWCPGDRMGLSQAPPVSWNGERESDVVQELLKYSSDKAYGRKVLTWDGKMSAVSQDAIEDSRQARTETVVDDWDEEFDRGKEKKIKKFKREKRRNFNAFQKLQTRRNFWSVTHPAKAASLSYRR
Outline: as §1

USP38 = target: T2, USP38 (UniProt Q8NB14)
T2 sequence (whole entry): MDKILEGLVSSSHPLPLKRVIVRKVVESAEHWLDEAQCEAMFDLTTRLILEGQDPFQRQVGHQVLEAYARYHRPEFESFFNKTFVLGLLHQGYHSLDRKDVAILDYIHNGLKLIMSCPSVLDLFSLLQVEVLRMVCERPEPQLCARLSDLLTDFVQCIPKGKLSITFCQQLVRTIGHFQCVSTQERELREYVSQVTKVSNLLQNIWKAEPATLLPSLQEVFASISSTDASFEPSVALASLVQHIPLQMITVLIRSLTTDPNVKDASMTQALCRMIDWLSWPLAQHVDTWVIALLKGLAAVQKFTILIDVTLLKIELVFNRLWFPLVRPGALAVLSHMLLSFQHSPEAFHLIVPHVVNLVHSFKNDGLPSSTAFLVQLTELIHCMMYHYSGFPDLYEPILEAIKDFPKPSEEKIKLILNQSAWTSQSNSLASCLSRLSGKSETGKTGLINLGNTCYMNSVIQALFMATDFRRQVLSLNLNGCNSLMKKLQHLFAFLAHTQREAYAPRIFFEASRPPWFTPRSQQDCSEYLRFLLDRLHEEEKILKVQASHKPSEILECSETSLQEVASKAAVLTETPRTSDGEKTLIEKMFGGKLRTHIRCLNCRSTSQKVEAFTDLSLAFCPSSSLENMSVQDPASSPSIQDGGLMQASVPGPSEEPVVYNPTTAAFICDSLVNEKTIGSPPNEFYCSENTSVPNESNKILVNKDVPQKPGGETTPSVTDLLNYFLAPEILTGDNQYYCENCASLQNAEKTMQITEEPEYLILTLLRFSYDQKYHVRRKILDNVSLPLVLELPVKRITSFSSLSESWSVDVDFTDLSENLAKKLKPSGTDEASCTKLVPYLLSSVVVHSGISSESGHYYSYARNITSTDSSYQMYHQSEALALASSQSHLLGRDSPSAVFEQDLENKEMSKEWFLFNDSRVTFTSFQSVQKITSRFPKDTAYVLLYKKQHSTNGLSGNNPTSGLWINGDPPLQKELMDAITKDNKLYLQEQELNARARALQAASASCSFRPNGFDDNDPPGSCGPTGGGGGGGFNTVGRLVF
Outline: as §1

USP39 = target: T3, USP39 (UniProt Q53GS9)
T3 sequence (whole entry): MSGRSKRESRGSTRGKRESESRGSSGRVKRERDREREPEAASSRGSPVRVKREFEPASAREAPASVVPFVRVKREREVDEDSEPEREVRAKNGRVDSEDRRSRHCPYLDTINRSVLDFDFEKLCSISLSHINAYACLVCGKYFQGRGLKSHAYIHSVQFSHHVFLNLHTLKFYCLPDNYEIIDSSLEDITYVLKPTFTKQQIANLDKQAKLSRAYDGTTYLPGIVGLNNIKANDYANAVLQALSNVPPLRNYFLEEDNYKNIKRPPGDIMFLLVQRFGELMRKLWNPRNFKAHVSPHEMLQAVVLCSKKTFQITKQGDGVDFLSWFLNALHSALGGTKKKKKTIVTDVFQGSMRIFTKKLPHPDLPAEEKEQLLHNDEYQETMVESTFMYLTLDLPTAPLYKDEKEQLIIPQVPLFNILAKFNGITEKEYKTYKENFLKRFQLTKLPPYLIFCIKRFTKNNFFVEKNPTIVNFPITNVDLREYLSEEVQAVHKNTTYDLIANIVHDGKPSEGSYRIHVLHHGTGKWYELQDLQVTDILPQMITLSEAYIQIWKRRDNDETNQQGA
Outline: as §1

USP4 = target: T4, USP4 (UniProt Q13107)
T4 sequence (whole entry): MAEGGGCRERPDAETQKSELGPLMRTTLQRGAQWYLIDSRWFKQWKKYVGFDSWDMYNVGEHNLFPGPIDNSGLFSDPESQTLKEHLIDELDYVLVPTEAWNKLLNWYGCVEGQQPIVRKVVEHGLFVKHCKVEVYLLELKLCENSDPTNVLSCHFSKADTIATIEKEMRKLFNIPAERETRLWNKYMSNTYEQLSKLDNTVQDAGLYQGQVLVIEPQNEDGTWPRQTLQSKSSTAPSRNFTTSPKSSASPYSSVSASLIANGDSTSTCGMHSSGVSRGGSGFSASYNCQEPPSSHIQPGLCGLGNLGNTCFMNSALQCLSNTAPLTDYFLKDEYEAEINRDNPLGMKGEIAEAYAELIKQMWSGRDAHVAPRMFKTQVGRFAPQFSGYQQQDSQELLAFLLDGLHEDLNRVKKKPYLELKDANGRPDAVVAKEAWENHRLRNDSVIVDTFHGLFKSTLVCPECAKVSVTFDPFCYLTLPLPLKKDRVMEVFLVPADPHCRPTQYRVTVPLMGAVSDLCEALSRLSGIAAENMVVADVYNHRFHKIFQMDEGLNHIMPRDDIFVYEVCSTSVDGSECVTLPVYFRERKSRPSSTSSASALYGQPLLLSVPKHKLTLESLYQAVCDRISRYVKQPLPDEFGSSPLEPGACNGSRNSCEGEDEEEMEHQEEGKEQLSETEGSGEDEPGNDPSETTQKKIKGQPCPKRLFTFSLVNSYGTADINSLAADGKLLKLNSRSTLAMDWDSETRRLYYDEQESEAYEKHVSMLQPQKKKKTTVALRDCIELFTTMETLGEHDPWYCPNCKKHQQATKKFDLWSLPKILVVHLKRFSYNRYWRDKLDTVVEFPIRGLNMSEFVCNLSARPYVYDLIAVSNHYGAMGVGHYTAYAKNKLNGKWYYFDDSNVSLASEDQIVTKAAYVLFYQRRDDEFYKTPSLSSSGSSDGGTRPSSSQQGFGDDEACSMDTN
Outline: as §1

Measured: log2 ratio of Biotin-Ahx-Ub-VS probe labelling

Sequence of USP34 (Q70CQ2 whole entry, the tested form may be a part): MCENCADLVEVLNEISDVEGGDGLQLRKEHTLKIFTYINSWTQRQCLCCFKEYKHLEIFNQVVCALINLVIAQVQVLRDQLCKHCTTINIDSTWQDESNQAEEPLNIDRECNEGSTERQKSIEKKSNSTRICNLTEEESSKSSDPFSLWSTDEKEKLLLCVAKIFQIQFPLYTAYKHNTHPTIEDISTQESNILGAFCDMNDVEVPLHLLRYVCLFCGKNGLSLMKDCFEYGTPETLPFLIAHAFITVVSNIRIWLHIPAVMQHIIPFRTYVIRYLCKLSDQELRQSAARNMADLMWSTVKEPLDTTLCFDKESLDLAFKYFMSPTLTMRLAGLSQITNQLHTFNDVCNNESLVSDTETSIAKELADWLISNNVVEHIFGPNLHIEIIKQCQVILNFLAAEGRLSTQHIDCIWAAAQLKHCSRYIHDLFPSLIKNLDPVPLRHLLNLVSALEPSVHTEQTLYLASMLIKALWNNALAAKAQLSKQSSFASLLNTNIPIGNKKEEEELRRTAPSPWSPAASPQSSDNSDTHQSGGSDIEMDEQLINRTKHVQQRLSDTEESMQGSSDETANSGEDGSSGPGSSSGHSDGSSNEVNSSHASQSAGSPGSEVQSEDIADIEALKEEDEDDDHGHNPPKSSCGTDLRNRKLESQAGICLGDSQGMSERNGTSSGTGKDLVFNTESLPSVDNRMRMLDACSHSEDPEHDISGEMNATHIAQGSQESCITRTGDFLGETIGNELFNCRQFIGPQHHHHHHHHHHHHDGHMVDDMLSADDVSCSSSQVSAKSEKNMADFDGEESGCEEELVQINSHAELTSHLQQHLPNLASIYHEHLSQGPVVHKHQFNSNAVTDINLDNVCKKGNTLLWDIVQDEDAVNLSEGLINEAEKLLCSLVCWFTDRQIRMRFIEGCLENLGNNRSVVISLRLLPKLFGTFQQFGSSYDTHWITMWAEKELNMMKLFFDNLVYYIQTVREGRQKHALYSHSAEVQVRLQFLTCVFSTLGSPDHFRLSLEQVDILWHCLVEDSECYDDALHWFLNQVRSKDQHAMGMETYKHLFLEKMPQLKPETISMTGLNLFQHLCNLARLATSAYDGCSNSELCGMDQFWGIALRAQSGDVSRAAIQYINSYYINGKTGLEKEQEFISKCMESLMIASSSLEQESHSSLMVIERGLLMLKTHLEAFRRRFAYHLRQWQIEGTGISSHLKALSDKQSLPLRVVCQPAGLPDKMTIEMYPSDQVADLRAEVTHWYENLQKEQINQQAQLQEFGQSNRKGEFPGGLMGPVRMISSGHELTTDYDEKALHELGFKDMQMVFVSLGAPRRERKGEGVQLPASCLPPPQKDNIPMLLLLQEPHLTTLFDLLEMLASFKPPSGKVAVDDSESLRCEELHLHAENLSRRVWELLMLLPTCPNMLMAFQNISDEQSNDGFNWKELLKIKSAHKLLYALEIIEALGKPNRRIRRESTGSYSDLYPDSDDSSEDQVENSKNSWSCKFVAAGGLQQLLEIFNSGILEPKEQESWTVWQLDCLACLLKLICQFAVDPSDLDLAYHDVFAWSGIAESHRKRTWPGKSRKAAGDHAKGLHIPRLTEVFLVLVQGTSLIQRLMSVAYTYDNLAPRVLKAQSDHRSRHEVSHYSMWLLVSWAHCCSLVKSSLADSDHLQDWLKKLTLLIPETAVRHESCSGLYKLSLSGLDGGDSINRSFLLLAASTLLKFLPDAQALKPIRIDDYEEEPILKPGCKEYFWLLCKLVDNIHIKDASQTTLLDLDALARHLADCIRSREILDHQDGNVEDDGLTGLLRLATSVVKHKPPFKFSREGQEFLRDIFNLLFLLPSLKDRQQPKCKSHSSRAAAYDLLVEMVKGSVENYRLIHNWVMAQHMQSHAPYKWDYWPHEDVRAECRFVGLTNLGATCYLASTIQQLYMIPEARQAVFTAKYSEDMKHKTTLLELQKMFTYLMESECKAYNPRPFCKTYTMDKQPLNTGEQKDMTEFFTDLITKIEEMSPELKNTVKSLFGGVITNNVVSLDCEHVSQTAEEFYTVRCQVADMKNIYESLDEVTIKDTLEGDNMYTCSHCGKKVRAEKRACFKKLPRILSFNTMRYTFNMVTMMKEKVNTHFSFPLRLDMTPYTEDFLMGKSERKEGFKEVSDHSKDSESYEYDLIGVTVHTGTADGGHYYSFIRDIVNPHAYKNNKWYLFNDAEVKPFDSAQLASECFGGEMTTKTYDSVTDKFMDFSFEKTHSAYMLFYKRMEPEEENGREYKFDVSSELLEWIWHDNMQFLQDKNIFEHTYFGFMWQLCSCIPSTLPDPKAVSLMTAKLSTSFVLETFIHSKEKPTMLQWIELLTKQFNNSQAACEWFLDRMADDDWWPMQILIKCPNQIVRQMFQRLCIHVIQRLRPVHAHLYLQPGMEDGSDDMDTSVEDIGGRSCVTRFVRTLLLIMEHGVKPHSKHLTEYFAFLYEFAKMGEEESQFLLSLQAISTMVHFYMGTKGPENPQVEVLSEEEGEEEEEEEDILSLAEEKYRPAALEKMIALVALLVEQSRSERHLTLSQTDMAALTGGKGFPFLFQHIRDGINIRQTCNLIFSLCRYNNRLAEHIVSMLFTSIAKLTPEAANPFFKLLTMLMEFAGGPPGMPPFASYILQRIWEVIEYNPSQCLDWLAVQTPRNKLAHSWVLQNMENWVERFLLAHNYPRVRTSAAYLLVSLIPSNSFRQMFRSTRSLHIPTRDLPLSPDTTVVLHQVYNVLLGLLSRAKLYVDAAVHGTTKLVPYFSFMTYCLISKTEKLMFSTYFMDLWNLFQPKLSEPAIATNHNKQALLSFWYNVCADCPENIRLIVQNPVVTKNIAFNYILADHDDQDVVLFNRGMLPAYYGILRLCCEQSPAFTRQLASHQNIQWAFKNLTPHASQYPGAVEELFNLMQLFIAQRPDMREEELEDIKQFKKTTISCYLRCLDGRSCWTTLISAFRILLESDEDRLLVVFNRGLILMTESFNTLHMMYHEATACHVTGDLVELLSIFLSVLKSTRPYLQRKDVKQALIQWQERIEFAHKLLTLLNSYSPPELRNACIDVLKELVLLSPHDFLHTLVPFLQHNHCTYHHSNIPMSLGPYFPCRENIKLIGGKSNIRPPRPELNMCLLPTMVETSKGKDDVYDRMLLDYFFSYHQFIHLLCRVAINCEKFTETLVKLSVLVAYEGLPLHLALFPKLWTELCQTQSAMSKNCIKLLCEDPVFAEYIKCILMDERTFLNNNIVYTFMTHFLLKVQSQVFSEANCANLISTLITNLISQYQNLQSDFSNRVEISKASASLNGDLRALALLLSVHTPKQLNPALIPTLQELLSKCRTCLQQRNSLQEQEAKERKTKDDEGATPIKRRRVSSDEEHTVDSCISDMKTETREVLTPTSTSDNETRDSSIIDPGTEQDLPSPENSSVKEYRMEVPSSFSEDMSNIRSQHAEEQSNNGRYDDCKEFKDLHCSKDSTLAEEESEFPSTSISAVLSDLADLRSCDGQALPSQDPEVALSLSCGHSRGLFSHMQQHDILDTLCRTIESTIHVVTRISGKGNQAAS

O=C(CCl)N(C1=CCCCC1)C1CC1
inactive: USP34 -0.0141 | USP36 -0.116 | USP38 -0.172 | USP39 -0.177 | USP4 0.0249
